Measurements as given in PubChem BioAssay AID1159580 (chemical genetic matrix, 2015).
In all, about 5,500 compounds went through this assay and about 2,000 (36%) were called active. Not shown: some 18% with an inconclusive outcome. Rule as the data show it: active = normalized growth mostly below about 0.91 (no sharp cut-off); inconclusive = no clear call, values can overlap the other calls; inactive = mostly above about 0.92. The list shows a part of the results.

Assay: chemical genetic growth profiling, strain panel (AID 1159580);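 also: tested at 20 µM; growth read once vehicle control cultures reached saturation at 30 °C; 1 = growth at the plate median or of vehicle wells; lower values mean less growth of the strain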
Conditions: growth OD

Measured: normalized growth

COc1ccc2cc(CCC(C)=O)ccc2c1
active: S. cerevisiae deletion strains, locus YKL009W, strain mrt4, active compounds read low 0.86 | S. cerevisiae deletion strains, locus YLR418C, strain cdc73, active compounds read low 0.78 | S. cerevisiae deletion strains, locus YML124C, strain tub3, active compounds read low 0.929 | S. cerevisiae deletion strains, locus YMR223W, strain ubp8, active compounds read low 0.895 | S. cerevisiae deletion strains, locus YNL307C, strain MCK1, active compounds read low 0.827 | S. cerevisiae deletion strains, locus YOR184W, strain ser1, active compounds read low 0.786
inactive: S. cerevisiae deletion strains, locus YJR075W, strain HOC1, active compounds read low 0.965 | S. cerevisiae deletion strains, locus YKL068W, active compounds read low 0.963 | S. cerevisiae deletion strains, locus YKL085W, strain MDH1 (second series), active compounds read low 0.966 | S. cerevisiae deletion strains, locus YKL085W, strain MDH1, active compounds read low 0.966 | S. cerevisiae deletion strains, locus YKL160W, strain elf1, active compounds read low 0.997 | S. cerevisiae deletion strains, locus YKL190W, strain CNB1, active compounds read low 0.972 | S. cerevisiae deletion strains, locus YKR001C, strain vps1, active compounds read low 0.932 | S. cerevisiae deletion strains, locus YKR026C, strain gcn3, active compounds read low 0.984 | S. cerevisiae deletion strains, locus YKR091W, strain srl3, active compounds read low 0.992 | S. cerevisiae deletion strains, locus YLL001W, strain dnm1, active compounds read low 0.982 | S. cerevisiae deletion strains, locus YLL026W, active compounds read low 0.991 | S. cerevisiae deletion strains, locus YLL041C, strain sdh2, active compounds read low 0.996 | S. cerevisiae deletion strains, locus YLR027C, strain aat2, active compounds read low 0.997 | S. cerevisiae deletion strains, locus YLR039C, strain RIC1, active compounds read low 1.11 | S. cerevisiae deletion strains, locus YLR058C, strain SHM2, active compounds read low 0.948 | S. cerevisiae deletion strains, locus YLR102C, strain apc9, active compounds read low 0.944 | S. cerevisiae deletion strains, locus YLR113W, strain HOG1, active compounds read low 0.965 | S. cerevisiae deletion strains, locus YLR221C, strain rsa3, active compounds read low 0.992 | S. cerevisiae deletion strains, locus YLR258W, strain gsy2, active compounds read low 0.998 | S. cerevisiae deletion strains, locus YLR262C, strain YPT6 (second series), active compounds read low 1.03 | S. cerevisiae deletion strains, locus YLR262C, strain YPT6, active compounds read low 1.04 | S. cerevisiae deletion strains, locus YLR268W, strain sec22, active compounds read low 1.01 | S. cerevisiae deletion strains, locus YLR320W, strain mms22, active compounds read low 0.971 | S. cerevisiae deletion strains, locus YLR330W, strain CHS5, active compounds read low 0.951 | S. cerevisiae deletion strains, locus YLR342W, strain FKS1 (second series), active compounds read low 0.885 | S. cerevisiae deletion strains, locus YLR342W, strain FKS1, active compounds read low 0.993 | S. cerevisiae deletion strains, locus YLR357W, strain rsc2, active compounds read low 0.992 | S. cerevisiae deletion strains, locus YLR370C, strain arc18, active compounds read low 0.998 | S. cerevisiae deletion strains, locus YLR371W, strain rom2, active compounds read low 0.932 | S. cerevisiae deletion strains, locus YLR384C, strain iki3, active compounds read low 0.986 | S. cerevisiae deletion strains, locus YML016C, strain PPZ1, active compounds read low 0.941 | S. cerevisiae deletion strains, locus YML032C, strain rad52, active compounds read low 0.967 | S. cerevisiae deletion strains, locus YML120C, strain ndi1, active compounds read low 0.985 | S. cerevisiae deletion strains, locus YMR058W, strain fet3, active compounds read low 0.996 | S. cerevisiae deletion strains, locus YMR078C, strain ctf18, active compounds read low 0.929 | S. cerevisiae deletion strains, locus YMR125W, strain sto1, active compounds read low 1.01 | S. cerevisiae deletion strains, locus YMR129W, active compounds read low 0.983 | S. cerevisiae deletion strains, locus YMR205C, strain PFK2, active compounds read low 1.01 | S. cerevisiae deletion strains, locus YMR231W, strain pep5, active compounds read low 0.999 | S. cerevisiae deletion strains, locus YMR263W, strain SAP30, active compounds read low 0.923 | S. cerevisiae deletion strains, locus YMR307W, strain GAS1, active compounds read low 0.917 | S. cerevisiae deletion strains, locus YNL067W, strain RPL9B, active compounds read low 0.97 | S. cerevisiae deletion strains, locus YNL071W, strain lat1, active compounds read low 0.987 | S. cerevisiae deletion strains, locus YNL128W, strain TEP1, active compounds read low 0.963 | S. cerevisiae deletion strains, locus YNL153C, strain GIM3, active compounds read low 0.975 | S. cerevisiae deletion strains, locus YNL183C, strain NPR1, active compounds read low 0.91 | S. cerevisiae deletion strains, locus YNL209W, strain ssb2, active compounds read low 0.995 | S. cerevisiae deletion strains, locus YNL233W, strain BNI4, active compounds read low 0.972 | S. cerevisiae deletion strains, locus YNL248C, strain rpa49, active compounds read low 1.02 | S. cerevisiae deletion strains, locus YNL250W, strain rad50, active compounds read low 0.943 | S. cerevisiae deletion strains, locus YNL271C, strain bni1, active compounds read low 0.939 | S. cerevisiae deletion strains, locus YNL298W, strain CLA4, active compounds read low 0.919 | S. cerevisiae deletion strains, locus YNL322C, strain KRE1 (second series), active compounds read low 0.996 | S. cerevisiae deletion strains, locus YNL322C, strain KRE1, active compounds read low 0.961 | S. cerevisiae deletion strains, locus YNR049C, strain mso1, active compounds read low 0.991 | S. cerevisiae deletion strains, locus YNR052C, strain pop2, active compounds read low 0.972 | S. cerevisiae deletion strains, locus YOL006C, strain TOP1, active compounds read low 0.672 | S. cerevisiae deletion strains, locus YOL012C, strain htz1 1.84 | S. cerevisiae deletion strains, locus YOL147C, strain pex11, active compounds read low 0.939 | S. cerevisiae deletion strains, locus YOR001W, strain rrp6, active compounds read low 0.979 | S. cerevisiae deletion strains, locus YOR061W, strain CKA2, active compounds read low 0.947 | S. cerevisiae deletion strains, locus YOR069W, strain VPS5, active compounds read low 0.97 | S. cerevisiae deletion strains, locus YOR070C, strain gyp1, active compounds read low 0.991 | S. cerevisiae deletion strains, locus YOR080W, strain dia2, active compounds read low 0.988 | S. cerevisiae deletion strains, locus YOR083W, strain WHI5, active compounds read low 0.985 | S. cerevisiae deletion strains, locus YOR106W, strain vam3, active compounds read low 1 | S. cerevisiae deletion strains, locus YOR136W, strain idh2, active compounds read low 0.956 | S. cerevisiae deletion strains, locus YOR144C, strain elg1, active compounds read low 0.951 | S. cerevisiae deletion strains, locus YOR231W, strain MKK1, active compounds read low 0.93 | S. cerevisiae deletion strains, locus YOR265W, strain rbl2, active compounds read low 0.987 | S. cerevisiae deletion strains, locus YOR270C, strain vph1, active compounds read low 0.886 | S. cerevisiae deletion strains, locus YOR290C, strain snf2, active compounds read low 0.977 | S. cerevisiae deletion strains, locus YOR316C, strain cot1, active compounds read low 0.943 | S. cerevisiae deletion strains, locus YPL051W, strain arl3, active compounds read low 0.985 | S. cerevisiae deletion strains, locus YPL055C, strain LGE1, active compounds read low 0.88 | S. cerevisiae deletion strains, locus YPL078C, strain atp4, active compounds read low 0.981 | S. cerevisiae deletion strains, locus YPL106C, strain sse1, active compounds read low 0.96 | S. cerevisiae deletion strains, locus YPL240C, strain hsp82, active compounds read low 0.992 | S. cerevisiae deletion strains, locus YPL241C, strain CIN2, active compounds read low 0.96 | S. cerevisiae deletion strains, locus YPL256C, strain CLN2, active compounds read low 0.911 | S. cerevisiae deletion strains, locus YPR119W, strain clb2, active compounds read low 0.943 | S. cerevisiae deletion strains, locus YPR141C, strain kar3, active compounds read low 0.924 | S. cerevisiae deletion strains, locus YPR163C, strain tif3, active compounds read low 0.935 | S. cerevisiae deletion strains, locus YPR167C, strain met16, active compounds read low 0.941 | S. cerevisiae deletion strains, strain wtn01, active compounds read low 0.959 | S. cerevisiae strains, strain wild type, active compounds read low 0.935
